Compound activity from PubChem BioAssay.
Shown are actives, neighbours in structure and some others; about 2.5% of the full set was active somewhere.
GAA850 FXN act: FXN promoter activators, primary screen, cell-based, luciferase luminescence, HEK293 lucGAA850. activation, % at 6 µM. HEK293 lucGAA850 FXN promoter luciferase reporter, 24 h; percent of 10 µM SAHA response. hit rate 0.56% among 360,000. AID 540364, 2011;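 active = activation above the average of all compounds screened plus 3 SD, cutoff fixed separately per campaign, cut at about 7.5% in these data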;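 note: 0% = DMSO wells and 100% = 10 µM SAHA wells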
EWS-Fli inh: EWS/Fli-driven NR0B1 reporter inhibitors, primary screen, A673 cells, NR0B1 luciferase, luminescence, MLPCN library | AID 651661, 2012 | inhibition, % at 12.6 µM | viability-normalised | hit rate 0.67% among 350,000;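 active = mean inhibition of at least 50% after viability correction, with every replicate also passing that limit; inconclusive = mean reaches 50% but only one of two replicates passes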;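 note: firefly luciferase signal divided by Alamar Blue viability fluorescence both relative to DMSO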
F508del corr: F508del CFTR correction, initial screen, CFBE line, single point. CFBE cells, YFP halide quenching; stimulated with forskolin plus potentiator P3; % fluorescence drop versus neutral controls. activity (quench increase), % at 7.58 µM. hit rate 0.36% among 350,000;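 active = mean added fluorescence quench of at least 8% versus neutral control, with both replicates also reaching 8%; inconclusive = only one of the mean or replicate conditions met; inactive = mean below 8% and not both replicates reaching 8%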;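 note: cells transiently co-express mutant CFTR-F508del with the halide-sensitive YFP; corrector assay measuring rescue of mutant channel to the surface after 24 h compound exposure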
HIV Env fusion: inhibitors of HIV-1 Env-driven cell-cell fusion, primary screen, HeLa-JRFL effector, CEM21 target cells, luciferase. inhibition, % at 12.3 µM. hit rate 1.1% among 360,000;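 active = mean replicate inhibition score of at least 50 and every replicate individually at or above 50; inconclusive = only one of the two criteria met; inactive = mean below 50 and not all replicates reaching 50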;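 note: 0% = plate neutral controls and 100% = maraviroc near 300 nM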
PAX8 reporter: inhibitors of PAX8-driven TPO luciferase reporter, primary screen, RMG-I cells, single concentration; SteadyGlo, 24 h; AID 652154, 2013; inhibition, % at 12.6 µM; hit rate 1.2% among 360,000;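 active = mean replicate inhibition at least 60% with every replicate also reaching 60%; inconclusive = only one of the two criteria is met; inactive = mean below 60% and not all replicates reaching 60%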;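 note: luciferase light reporting Pax8 driven TPO promoter activity; plate controls were median of neutral control wells for no effect and mitoxantrone controls for full effect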
GAA30 FXN cntr: GAA30 FXN promoter activators, confirmation, counter-screen for GAA850 frataxin promoter activator project, cell-based, luminescence, HEK293, lucGAA30, triplicate | AID 588350, 2011 | hit rate 66% among 1,900 | shares compounds with GAA850 FXN act | activation, % at 6 µM | HEK293 lucGAA30 FXN promoter luciferase, 24 h; DMSO = 0%, 5 µM ipriflavone = 100%;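 active = mean activation above the mean of solvent-only control wells plus 3 SD, cut at about 22% in these data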;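 note: counterscreen of GAA850 promoter hits where activity marks nonselective or luminescence artifacts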
FXN GAA850 conf: FXN GAA850 promoter activators in reporter cells, confirmation, cell-based, luminescence, HEK293 lucGAA850, triplicate. shares compounds with GAA850 FXN act. HEK293 lucGAA850 FXN promoter luciferase reporter, 24 h; 100% = activation by SAHA. activation, % at 6 µM. hit rate 86% among 1,900;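 active = mean activation above a set limit taken from the primary screen, cut at about 8% in these data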;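 note: 0% = DMSO wells and 100% = 10 µM SAHA wells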
* = called active by the depositor; [ ] = dose if it differs, or a comment.

`CN(C)C/C=C/C(O)(c1ccccc1)c1ccccc1` gave GAA850 FXN act 2, EWS-Fli inh 0, F508del corr 0, HIV Env fusion 0 and PAX8 reporter 1.
For O=C(C1CCOCC1)N1CC(=O)N2[C@H](C1)[C@@H](c1ccc(/C=C/c3ccccc3)cc1)[C@@H]2CO the results were EWS-Fli inh 1, F508del corr 0 and PAX8 reporter 2.
`COc1ccc(Cl)cc1CC1(C)C(=O)Nc2ccc(S(=O)(=O)NC3CCCCC3)cc21` (centres undefined) gave GAA850 FXN act 16*, EWS-Fli inh -7, F508del corr -1, HIV Env fusion 93*, PAX8 reporter 14, GAA30 FXN cntr 9 and FXN GAA850 conf 13*.
`CC(=O)Nc1ccc2c(c1)Cc1c-2cc(Br)c(N)c1Br` gave GAA850 FXN act 7.6*, EWS-Fli inh -23, F508del corr 6, HIV Env fusion -17, PAX8 reporter -32, GAA30 FXN cntr 63* and FXN GAA850 conf 28*.
CCN(C[C@H]1N[C@@](CC)(C(=O)OC)[C@H]2C(=O)N(Cc3ccccc3)C(=O)[C@@H]12)S(=O)(=O)c1ccc(OC)cc1 was read as GAA850 FXN act 11*, EWS-Fli inh 3, F508del corr -1, HIV Env fusion 78*, PAX8 reporter -6, GAA30 FXN cntr 12 and FXN GAA850 conf 9.0*.
`COc1ccc(/C=C/c2c(-c3ccc(OC)cc3)oc3ccc(-c4ccc(OC)cc4)cc23)cc1` gave GAA850 FXN act -2, EWS-Fli inh -6, F508del corr 1, HIV Env fusion 8 and PAX8 reporter -17.
COc1ncnc2c1ncn2CCCN[C@H](C)c1cccc2ccccc12 was read as GAA850 FXN act 2, EWS-Fli inh 7, F508del corr -3 and PAX8 reporter 9.
Screening NC(=O)[C@@H]1CCCN1C(=O)c1ccc2oc(CCc3ccccc3)nc2c1 returned GAA850 FXN act 7.8*, EWS-Fli inh -37, F508del corr -3, HIV Env fusion 0, PAX8 reporter -98, GAA30 FXN cntr 74* and FXN GAA850 conf 31*.
`Cc1c(C=O)c2cc(OCc3ccccc3)ccc2n1C` gave GAA850 FXN act 7.7*, EWS-Fli inh -154, F508del corr -4, HIV Env fusion 3, PAX8 reporter -40, GAA30 FXN cntr 105* and FXN GAA850 conf 32*.
CCC(=O)N1CC[C@H]2[C@H](CO)Nc3ccc(-c4cccc(C#N)c4)cc3[C@H]21 was read as EWS-Fli inh 4, F508del corr -1 and PAX8 reporter 5.
`CC(C)C#Cc1ccc([C@H]2[C@@H](CO)N3CCCCN(CC4CC4)C[C@@H]23)cc1` gave EWS-Fli inh -11, F508del corr 0 and PAX8 reporter -11.
`CCCn1cnc2c(SCc3ccc(Cl)cc3)nc(N)nc21` gave GAA850 FXN act 9.8*, EWS-Fli inh -9, F508del corr 5, HIV Env fusion -1, PAX8 reporter -13, GAA30 FXN cntr 45* and FXN GAA850 conf 25*.
`COc1ccc(OCC(=O)Nc2ccccc2N2CCN(C)CC2)cc1` gave GAA850 FXN act 1, EWS-Fli inh -12, F508del corr 5, HIV Env fusion 15 and PAX8 reporter -8.
COCC(=O)Nc1ccc2c(c1)[C@@H]1C[C@H](CC(=O)NCC3CC3)O[C@H](CO)[C@@H]1O2 was read as EWS-Fli inh -6 and F508del corr 1.
COCC(=O)Nc1ccc2c(c1)C(=O)N(C)C[C@@H](OC)[C@@H](C)CN(Cc1ccncc1)[C@@H](C)CO2 was read as EWS-Fli inh 10, F508del corr -3, HIV Env fusion 11[16.7 µM] and PAX8 reporter -19.
For O=C(NC[C@@H]1N[C@@H](CO)[C@H]1c1ccc(C2=CCCCC2)cc1)c1ccccc1 the results were EWS-Fli inh 8, F508del corr 3 and PAX8 reporter -7.
Screening C=CCn1c(Cc2ccc(OC)cc2)nnc1SCC(N)=O returned GAA850 FXN act 1 and HIV Env fusion -17.
Cn1c(=O)c2nc(-c3ccccc3)oc2c2ccccc21 was read as GAA850 FXN act 12*, HIV Env fusion -217, PAX8 reporter -11, GAA30 FXN cntr 44* and FXN GAA850 conf 24*.
CSc1ncnc2c1ncn2CCCN[C@H](C)c1cccc2ccccc12 was read as GAA850 FXN act 9.6*, EWS-Fli inh 5, F508del corr 3, HIV Env fusion 58*, PAX8 reporter -23, GAA30 FXN cntr 19 and FXN GAA850 conf 9.8*.
O=c1[nH]c2ccccc2nc1/C=C(\O)c1cccs1 was read as GAA850 FXN act 11*, HIV Env fusion inactive, PAX8 reporter -135, GAA30 FXN cntr 116* and FXN GAA850 conf 41*.
Screening C=C(C)CSc1nncn1/N=C/c1ccc(OC)cc1 returned GAA850 FXN act 11*, HIV Env fusion -130, GAA30 FXN cntr 102* and FXN GAA850 conf 34*.
`COC(=O)C[C@H]1C[C@H]2c3cc(NC(=O)Nc4ccc(F)cc4)ccc3O[C@H]2[C@H](CO)O1` gave EWS-Fli inh 3, F508del corr 1, HIV Env fusion -8[16.7 µM] and PAX8 reporter 0.
`O=[N+]([O-])c1ccc(S(=O)(=O)c2cccc(C(F)(F)F)c2)nc1` gave GAA850 FXN act 14*, GAA30 FXN cntr -113 and FXN GAA850 conf -34.
For C/C=C/Cn1c(SCc2ccc(Cl)cc2)nc2c1c(=O)[nH]c(=O)n2C the results were GAA850 FXN act 11*, GAA30 FXN cntr 17 and FXN GAA850 conf 17*.
For COc1ccc(OCc2nc(N)nc(Nc3ccc(C)cc3)n2)cc1 the results were GAA850 FXN act 8.8*, HIV Env fusion -84, PAX8 reporter -86, GAA30 FXN cntr 67* and FXN GAA850 conf 25*.
O=C(Nc1cccc(Br)c1)Oc1cccc2cccnc12 was read as EWS-Fli inh -8, F508del corr -2, HIV Env fusion 14 and PAX8 reporter 11.
